Laboratory results as given in PubChem BioAssay (NCATS).
Results filed as inconclusive are left out. Where a structure was tested more than once in an assay, its records may differ in their call. Active and inactive are the calls of the source. The call rests on the fitted dose curve; in most records, active means well fitted inhibition curve with a large enough effect; inconclusive means small, poorly fitted or top-dose-only effect; inactive means flat fitted curve, though single readings scatter.

System: not listed separately
Experiment: Drug repurposing screens with cells derived from glioblastoma tumor samples (AID 1345199); further: nearly all actives have a fitted effect of over 40% in size
Conditions: GBM patient neurospheres viability, ATP luminescence, 48 h; tumour line A
Procedure, shortened: (§1)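 Primary testing used CD133+ neurospheres from four GBM patients, seven concentrations, 48 h exposure and ATP-based viability; confirmation added three slower-growing patient lines.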
On the % scale 0 is the no-effect control and ±100 the full control effect; potency means the concentration at half of the fitted maximal effect.

| SMILES | Potency |
| --- | --- |
| CCCCCCCCCCCCCCCC(=O)OC/C=C(C)/C=C/C=C(C)/C=C/C1=C(C)CCCC1(C)C | 20 µM (active) |
| Nc1ncnc(Nc2ccc(Cl)cc2)n1 | 35.5 µM (active) |
| C/C(=C(\CCOC(=O)c1ccccc1)SS/C(CCOC(=O)c1ccccc1)=C(/C)N(C=O)Cc1cnc(C)nc1N)N(C=O)Cc1cnc(C)nc1N | 35.5 µM (active) |
| CC(=O)O[C@H]1CC[C@@]2(C)C(=CC[C@@H]3[C@@H]2CC[C@]2(C)C(c4cccnc4)=CC[C@@H]32)C1 | 11.2 µM (active) |
| CCCCCCCC(=O)CC[C@@H]1[C@@H](C/C=C\CCCC(=O)OC(C)C)[C@@H](O)C[C@H]1O | 11.2 µM (active) |
| COc1cc2c(c(OC)c1OC)-c1c(cc3c(c1OC)OCO3)C[C@@H](C)[C@](C)(O)C2 | 22.4 µM (active) |
| CC(=O)[C@@]1(O)CC[C@H]2[C@@H]3C=C(Cl)C4=CC(=O)CC[C@]4(C)[C@H]3CC[C@@]21C | 12.6 µM (active) |
| CCC(=O)Oc1ccc2c(c1)CC[C@@H]1[C@@H]2CC[C@]2(C)[C@@H](OC(=O)CC)CC[C@@H]12 | 12.6 µM (active) |
| CC(C)(S)C(=O)N[C@@H](CS)C(=O)O | 39.8 µM (active) |
| CCOC(=O)Nc1ccc2c(c1)N(C(=O)CN(C)C)c1ccccc1CC2 | 44.7 µM (active) |

System: astro (control astrocytes)
Experiment: as above
Conditions: viability, ATP luminescence, 48 h; series mostly up to 45.9 µM; activity, negative = cell killing: at the top concentration
Procedure, shortened: as §1

| SMILES | activity, negative = cell killing | Potency |
| --- | --- | --- |
| CCCN(CC)C(CC)C(=O)Nc1c(C)cccc1C (stereo unspecified) | -13.7% (inactive) |  |
| C=C1CC2C3CCC4=CC(=O)C=C[C@]4(C)[C@@]3(F)[C@@H](O)C[C@]2(C)[C@@]1(O)C(=O)COC(C)=O (stereo partly specified) | -10.7% (inactive) |  |
| COc1cc2c(c(OC)c1OC)-c1c(cc3c(c1OC)OCO3)C[C@@H](C)[C@](C)(O)C2 |  | inactive |
| O=C1O[C@@H]2[C@@H](O)[C@H](O)O[C@@H]2[C@H]1O | -11.7% (inactive) |  |
| CC(C)(S)C(=O)N[C@@H](CS)C(=O)O |  | inactive |
| NCCCC[C@H](NC(=O)[C@@H]1CCCN1C(=O)[C@@H]1CSSC[C@H](N)C(=O)N[C@@H](Cc2ccccc2)C(=O)N[C@@H](Cc2ccccc2)C(=O)N[C@@H](CCC(N)=O)C(=O)N[C@@H](CC(N)=O)C(=O)N1)C(=O)NCC(N)=O | -13.6% (inactive) |  |
